Measurements taken from PubChem BioAssay (NCI).
The panel holds about 83,000 compounds, 20% with a hit somewhere; the sample as a whole holds those more often.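 96-well plates, one dose, 48 hours. Percent growth reported; active if below 10.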 A number with no mark means an inactive call. Active and inactive are the calls of the source.

Each molecule was assayed on MDA-MB-468 breast (assay: NCI-60 one-dose screen, 48 h (100 = growth as untreated, 0 = no growth, -100 = all killed)). Details: 10 µM unless noted.

| Compound | growth |
| --- | --- |
| COc1cccc(-c2nn(-c3ccccc3)cc2-c2ccnc(NCCNC(=O)Nc3ccccc3)c2)c1 | 49.7% |
| COc1ccc2c(c1)c(/C=N/Nc1ccnc3cc(Cl)ccc13)cn2C | -87.3% (active) |
| Cc1cc(N2CCCCCC2)nc(NC2CCCC(Nc3ccnc4cc(Cl)ccc34)C2)n1 (centres undefined) | -63.9% (active) |
| COc1ccc(-c2nn(-c3ccccc3)cc2/C=C/C(=O)c2ccc(NC(=O)CCCCCCC(=O)NO)cc2)cc1 | 92.8% |
| C=C1C(=O)O[C@H]2[C@H]1CC/C(COC(=O)NCc1ccc(Cn3c(=O)sn(-c4ccccc4)c3=O)cc1)=C\CC[C@@]1(C)O[C@@H]21 | -33.8% (active) |
| COC(=O)Nc1nc2ccc(C(=O)c3ccc(N(C)C4COC4)cc3)cc2[nH]1 | -8.89% (active) |
| CCOC(=O)C1=C(C)NC(=O)NC1c1cccs1 (centres undefined) | 102% |
| O=C1[C@H]2Cc3c([nH]c4ccccc34)[C@H](c3ccc(Br)cc3)N2C(=O)CN1C1CCN(CC2CCCCC2)CC1 | 80.1% |
| CCCc1cc(C(N)=S)ccn1 | 102% |
| CCCCCCCCc1ccc(CCC(N)(CO)CO)cc1 | -93.1% (active) |
| NC(N)=Nc1ccc(Oc2cccc(Oc3ccc(Cl)c(C(F)(F)F)c3)c2)cn1 | -79.3% (active) |
| Nc1nc(=S)c2ncn(C3OC(COP(=O)(O)O)C(O)C3O)c2[nH]1 (centres undefined) | 4.34% (active) |
| CCOC(=O)CC(=O)OC | 102% |
| CC(C)(C)n1cc(-c2ccnc(NCCCNS(=O)(=O)c3ccc(Cl)cc3)c2)c(-c2cccc(O)c2)n1 | -44.5% (active) |
